Source: PubChem BioAssay AID651681 (Broad Institute, 2012)
The source made the active and inactive calls.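 How the source made its calls: active means compound with fitted CDK2 half-maximal potency at or below twice its top tested dose; inconclusive means flat curve near 30 to 70% inhibition, or poor fit; inactive means the rest.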

target: Cyclin-dependent kinase 2 (Homo sapiens) + Cyclin-A2 (Homo sapiens) (UniProt P20248+P24941); experiment: CDK2/cyclin A inhibitors, off-target check, dose response, selectivity assay for Dyrk1A inhibitor project, biochemical, dry powder, set 3 (AID 651681); conditions: CDK2/cyclin A ADP-Glo luminescence, histone H1 peptide; series mostly up to 10 µM
Sequence (P20248 whole entry, looked up, one chain of several): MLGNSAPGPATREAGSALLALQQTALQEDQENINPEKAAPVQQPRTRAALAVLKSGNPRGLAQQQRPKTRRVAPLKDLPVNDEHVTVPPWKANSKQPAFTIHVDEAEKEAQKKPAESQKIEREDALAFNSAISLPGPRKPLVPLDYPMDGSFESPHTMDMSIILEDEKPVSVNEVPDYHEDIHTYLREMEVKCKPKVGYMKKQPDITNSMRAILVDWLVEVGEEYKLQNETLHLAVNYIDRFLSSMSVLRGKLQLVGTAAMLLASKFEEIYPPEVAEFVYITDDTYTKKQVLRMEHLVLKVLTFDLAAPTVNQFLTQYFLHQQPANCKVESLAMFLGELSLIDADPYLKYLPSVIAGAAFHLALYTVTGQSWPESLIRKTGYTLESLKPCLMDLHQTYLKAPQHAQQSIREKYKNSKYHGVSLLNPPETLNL

outcome, inactive:
Cc1ccccc1S(=O)(=O)Cc1ccc(C(=O)NC(C)c2ccc3c(c2)OCCO3)o1 (centres undefined)
CCOc1ccc2nc(NC(=O)COc3ccc(Cl)c(OC)c3)sc2c1
COc1ccc(OC)c(C2=Nn3c(nnc3-c3ccncc3)SC2)c1
COc1cccc(C2=Nn3c(nnc3-c3ccccc3)SC2)c1
